Assay [1] is described as follows: yeast TOR pathway RPL19A-GFP modulators, primary screen, cell-based, S. cerevisiae, multiplex flow cytometry (AID 1862; in the data active means percent of DMSO control GFP below about 86%;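 further: lower values mimic rapamycin by blocking the RPL19A rise seen in DMSO cells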). The following applies: S. cerevisiae RPL19A-GFP strain, flow cytometry fluorescence, 3 h; at 10 µM; stronger effect = lower value.
Assay [2] in a line: modulators of MEP2-GFP levels in yeast, primary screen, S. cerevisiae, multiplex flow cytometry (AID 1867;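 active means GFP response, as percent of the DMSO control, above the screen-wide mean plus 3 SD, about 139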;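 further: median GFP channel fluorescence of barcode-gated MEP2-GFP cells measured by flow cytometry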). The following applies: S. cerevisiae MEP2-GFP strain, 3 h, at 10 µM, stronger effect = higher value, 100% means same as DMSO wells.
Assay [3] can be described thus: modulators of CIT2-GFP expression in yeast, primary screen, S. cerevisiae, GFP fusion, multiplex flow cytometry (AID 1870;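 active means percent response above a set limit, the screen-wide mean plus 3 SD, cut at about 130% in these data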;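 further: barcoded CIT2-GFP strain pooled with four other GFP strains with rapamycin as positive control; median GFP fluorescence per well over plate mean of DMSO wells so 100% = DMSO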). Particulars: 3 h, at 10 µM, stronger effect = higher value.
A short description of assay [4]: modulators of LAP4-GFP expression in yeast, primary screen, S. cerevisiae, multiplex flow cytometry (AID 1873). Particulars: 3 h, at 10 µM, stronger effect = higher value.
Assay [5] can be described thus: modulators of AGP1-GFP expression in yeast TOR pathway, primary screen, cell-based, multiplex flow cytometry, S. cerevisiae (AID 1887;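 active means GFP signal above the screen-wide mean plus 3 SD, that is over about 124.5% of the solvent control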;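 further: AGP1-GFP fusion strain of S. cerevisiae within a five-strain barcoded multiplex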). The following applies: 3 h, at 10 µM, stronger effect = higher value.
A short description of assay [6]: inhibitors of CD8+ T cell-vesicle binding, pilot screen, LFA-1/ICAM-1 modulator project, MLPCN validation set, flow cytometry (AID 2523;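 active means response below a set limit, under 55% cells CD8-positive and vesicle-bound, and CD8 cells' 90th-percentile brightness under 279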;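 on vesicle binding response: mean PE anti-B7-1 fluorescence of CD8+ cells relative to row control; 100% = QL9-loaded vesicles with DMSO vehicle in the same plate row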). Particulars: 2C mouse CD8+ T cells, at 7 µM, stronger effect = lower value; double positive events: measured here: CD8+/vesicle+ event percentage.
Assay [7] deals with Integrin beta-1 (Homo sapiens) + Integrin alpha-4 (Homo sapiens) (UniProt P13612+P05556). Kind of assay: inhibition of HUTS-21 binding to VLA-4, pilot screen, VLA-4 allosteric modulator project, U937 cells, HUTS-21 mAb, flow cytometry, validation set (AID 2674;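 active means inhibition above 50%, about 3 SD of the validation set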;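 further: antibody binding induced by the VLA-4 ligand LDV present at three times its Kd; 0% = LDV ligand with antibody and no compound and 100% = antibody without LDV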). Particulars: HUTS-21 LIBS mAb binding, at 6.7 µM, stronger effect = higher value, binding induced by LDV ligand.
Integrin beta-1 (Homo sapiens) + Integrin alpha-4 (Homo sapiens), sequence (P05556 whole entry, looked up): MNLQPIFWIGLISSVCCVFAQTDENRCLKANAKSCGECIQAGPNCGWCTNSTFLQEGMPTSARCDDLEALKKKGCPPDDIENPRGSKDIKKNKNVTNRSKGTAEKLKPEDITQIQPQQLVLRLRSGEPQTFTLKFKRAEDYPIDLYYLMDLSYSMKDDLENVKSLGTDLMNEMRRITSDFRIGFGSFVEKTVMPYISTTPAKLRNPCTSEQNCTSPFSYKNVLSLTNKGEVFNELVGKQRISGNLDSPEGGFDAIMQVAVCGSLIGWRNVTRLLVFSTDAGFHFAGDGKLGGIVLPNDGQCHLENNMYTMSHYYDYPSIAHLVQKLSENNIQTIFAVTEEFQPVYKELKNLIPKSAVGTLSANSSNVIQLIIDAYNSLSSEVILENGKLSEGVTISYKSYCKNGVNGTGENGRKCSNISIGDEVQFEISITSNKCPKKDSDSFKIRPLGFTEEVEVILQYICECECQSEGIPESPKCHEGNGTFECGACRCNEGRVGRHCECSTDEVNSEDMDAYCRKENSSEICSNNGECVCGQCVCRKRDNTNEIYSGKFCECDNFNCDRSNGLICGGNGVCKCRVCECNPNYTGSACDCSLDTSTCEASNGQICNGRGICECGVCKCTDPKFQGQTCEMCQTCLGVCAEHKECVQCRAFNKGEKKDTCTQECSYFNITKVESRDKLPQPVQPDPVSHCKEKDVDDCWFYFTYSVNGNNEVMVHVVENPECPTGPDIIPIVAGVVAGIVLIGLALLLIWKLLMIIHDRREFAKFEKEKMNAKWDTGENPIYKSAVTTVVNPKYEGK
Integrin beta-1 (Homo sapiens) + Integrin alpha-4 (Homo sapiens), sequence (P13612 whole entry, looked up): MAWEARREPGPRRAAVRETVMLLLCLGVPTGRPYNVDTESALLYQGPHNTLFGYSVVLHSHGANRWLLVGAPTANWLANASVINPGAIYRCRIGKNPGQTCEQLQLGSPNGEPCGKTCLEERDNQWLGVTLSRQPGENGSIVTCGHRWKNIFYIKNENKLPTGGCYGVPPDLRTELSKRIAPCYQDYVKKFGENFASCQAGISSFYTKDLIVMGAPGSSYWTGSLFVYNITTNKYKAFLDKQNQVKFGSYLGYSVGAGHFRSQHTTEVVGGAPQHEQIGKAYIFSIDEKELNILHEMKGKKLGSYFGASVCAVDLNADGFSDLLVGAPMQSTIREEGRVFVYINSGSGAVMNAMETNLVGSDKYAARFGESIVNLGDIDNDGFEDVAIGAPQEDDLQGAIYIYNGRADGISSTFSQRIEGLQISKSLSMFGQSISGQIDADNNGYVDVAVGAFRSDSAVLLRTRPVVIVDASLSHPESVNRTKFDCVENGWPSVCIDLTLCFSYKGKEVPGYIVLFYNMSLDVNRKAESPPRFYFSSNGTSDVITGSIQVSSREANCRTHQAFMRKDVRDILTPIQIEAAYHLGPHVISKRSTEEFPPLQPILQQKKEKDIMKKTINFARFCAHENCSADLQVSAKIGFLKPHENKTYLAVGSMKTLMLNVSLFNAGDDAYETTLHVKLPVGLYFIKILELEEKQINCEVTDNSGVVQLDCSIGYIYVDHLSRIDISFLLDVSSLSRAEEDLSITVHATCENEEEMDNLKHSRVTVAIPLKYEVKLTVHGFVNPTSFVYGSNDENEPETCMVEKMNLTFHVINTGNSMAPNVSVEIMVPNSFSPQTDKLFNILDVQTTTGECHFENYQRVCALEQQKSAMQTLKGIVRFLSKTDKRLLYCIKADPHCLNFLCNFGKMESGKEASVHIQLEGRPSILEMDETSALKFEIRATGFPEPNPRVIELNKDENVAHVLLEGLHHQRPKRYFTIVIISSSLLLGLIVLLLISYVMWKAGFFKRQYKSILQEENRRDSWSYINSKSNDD
The nature of assay [8]: superoxide lowering in aged yeast cells, pilot screen, validation compound set (AID 2706;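 active means superoxide response below 65% of plate, a cut near 3 SD across the whole screen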;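 further: yeast exposed to compound for one week at 30 degrees C before staining; 100% = mean of all compound wells on the same plate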). Particulars: S. cerevisiae aging, superoxide DHE fluorescence; at 10 µM; stronger effect = lower value.
Assay [9] concerns the target Beta-adrenergic receptor kinase 1 (Homo sapiens) (UniProt P25098). Nature of the assay: GRK2 binders displacing RNA aptamer, biochemical, validation, human GRK2, bead flow cytometry (AID 488806;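 active means aptamer binding inhibition above 30%, about 3 SD of noise from non-fluorescent compounds; inactive means inhibition at or below 30%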). The following applies: bead-bound GRK2, FAM-aptamer displacement, at 10 µM, stronger effect = higher value.
The target of assay [10] is Beta-2 adrenergic receptor (Homo sapiens) (UniProt P07550). Nature of the assay: beta2AR agonists driving receptor internalization, pilot screen, cell-based, FAP fluorogen, flow cytometry, validation set (AID 504459;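 active means percent response above 42, roughly 3 SD of non-fluorescent test compounds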;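 further: agonist-driven loss of surface beta2AR via internalization measured by FAP dye flow cytometry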). The following applies: Am2.2-beta2AR cells, FAP surface receptor flow cytometry; at 10 µM; stronger effect = higher value.
Beta-2 adrenergic receptor (Homo sapiens), sequence (P07550 whole entry, looked up): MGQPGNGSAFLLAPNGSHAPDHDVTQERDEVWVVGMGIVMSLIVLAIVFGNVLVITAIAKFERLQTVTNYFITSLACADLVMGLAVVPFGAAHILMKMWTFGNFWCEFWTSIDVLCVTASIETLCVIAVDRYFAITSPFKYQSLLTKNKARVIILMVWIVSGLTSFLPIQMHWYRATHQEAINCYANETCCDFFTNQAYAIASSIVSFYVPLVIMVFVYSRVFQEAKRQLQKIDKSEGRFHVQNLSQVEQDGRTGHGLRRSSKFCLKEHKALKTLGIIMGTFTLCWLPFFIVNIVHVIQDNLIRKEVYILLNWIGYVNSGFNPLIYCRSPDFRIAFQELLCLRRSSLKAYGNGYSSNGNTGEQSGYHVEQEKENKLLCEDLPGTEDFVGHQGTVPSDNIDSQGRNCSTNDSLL
For assay [11], the target named is AP-2 complex subunit beta (Homo sapiens) (UniProt P63010). Kind of assay: inhibitors of arrestin peptide binding to AP2, pilot screen, biochemical, validation set, GST-AP2 beads, flow cytometry (AID 504541;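 active means inhibition above 54%, about 3 SD of non-fluorescent compounds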;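 further: AP2 carries R879A mutation and is captured from E. coli lysate; bead-bound FITC arrestin peptide fluorescence measuring arrestin peptide binding to AP2; 0% = DMSO wells and 100% = excess unlabeled arrestin peptide control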). The following applies: FITC arrestin peptide, at 10 µM, stronger effect = higher value, AP2 beta2 appendage fragment, R879A mutant.
AP-2 complex subunit beta (Homo sapiens), sequence (P63010 whole entry, looked up, the tested form may be a part, one chain of several): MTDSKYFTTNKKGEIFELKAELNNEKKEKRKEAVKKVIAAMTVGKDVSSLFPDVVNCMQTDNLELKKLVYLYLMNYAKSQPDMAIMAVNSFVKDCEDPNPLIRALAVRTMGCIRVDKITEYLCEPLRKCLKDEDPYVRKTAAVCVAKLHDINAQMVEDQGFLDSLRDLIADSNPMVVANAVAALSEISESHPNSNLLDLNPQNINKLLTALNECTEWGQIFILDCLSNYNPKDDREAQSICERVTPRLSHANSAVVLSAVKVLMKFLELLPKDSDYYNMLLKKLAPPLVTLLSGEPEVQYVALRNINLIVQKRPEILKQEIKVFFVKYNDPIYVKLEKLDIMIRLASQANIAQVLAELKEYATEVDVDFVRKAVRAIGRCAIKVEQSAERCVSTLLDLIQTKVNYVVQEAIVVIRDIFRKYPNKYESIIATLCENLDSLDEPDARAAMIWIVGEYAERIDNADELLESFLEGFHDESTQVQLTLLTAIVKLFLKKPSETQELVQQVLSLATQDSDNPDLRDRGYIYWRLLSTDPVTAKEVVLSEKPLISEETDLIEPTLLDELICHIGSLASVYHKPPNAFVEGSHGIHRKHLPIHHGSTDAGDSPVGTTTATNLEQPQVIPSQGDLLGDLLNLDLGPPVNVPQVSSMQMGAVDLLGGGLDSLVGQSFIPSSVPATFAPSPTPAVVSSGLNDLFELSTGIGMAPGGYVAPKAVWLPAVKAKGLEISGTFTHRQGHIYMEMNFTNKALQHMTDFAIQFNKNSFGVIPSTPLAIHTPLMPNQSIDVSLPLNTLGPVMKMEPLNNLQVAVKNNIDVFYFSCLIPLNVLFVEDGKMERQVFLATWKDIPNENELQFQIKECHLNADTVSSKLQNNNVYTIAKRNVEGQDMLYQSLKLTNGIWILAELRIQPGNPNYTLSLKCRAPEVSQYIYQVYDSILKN
A short description of assay [12]: yeast V-ATPase proton transport modulators, S. cerevisiae, pHLuorin, HTS validation (AID 504600; in the data active means response above about 15%;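 further: plate controls were DMSO for no effect and reference compound for full effect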). Particulars: S. cerevisiae pHLuorin cytosolic pH, at 10 µM, stronger effect = higher value.
Assay [13] concerns anti-desmoglein-3 scFv antibody binding to human DSG3. Kind of assay: inhibitors of anti-DSG3 scFv binding to DSG3, pilot screen, biochemical, validation compound set, bead-based, flow cytometry (AID 588368;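 active means binding below the plate cutoff, the plate median minus 3 SD, with a reading above zero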;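 further: signal is the median channel fluorescence of bead-bound GFP antibody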). The following applies: Protein G beads, DSG3-Fc, scFv-GFP binding, at 10 µM, stronger effect = lower value.
Assay [14] can be described thus: inhibitors of fungal efflux pumps CDR1, CDR2, MDR1, pilot screen, validation compound set, multiplex, phenotypic (AID 588506;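 active means efflux inhibition above 0.42, the validation set average plus 4 SD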;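 further: Nile Red retained in cells so higher fluorescence means more efflux inhibition; 0 = negative control wells and 1 = enniatin B 25 µM full block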). Particulars: S. cerevisiae pump-expressing triplex, Nile Red efflux flow cytometry; at 10 µM; stronger effect = higher value; the pumps come from Candida albicans.
Assay [15] deals with ATP-binding cassette sub-family B member 6 (Homo sapiens) (UniProt Q9NP58). Kind of assay: ABCB6 transporter inhibitors, pilot screen, K562-ABCB6 cells, flow cytometry, validation set (AID 588550;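 active means inhibition above the screen-wide mean plus 3 SD, about 51%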;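 further: 0% = DMSO wells and 100% = benzethonium chloride 70 µM positive control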). The following applies: K562-ABCB6 porphyrin accumulation, 1 h, at 10 µM, stronger effect = higher value.
ATP-binding cassette sub-family B member 6 (Homo sapiens), sequence (Q9NP58 whole entry, looked up): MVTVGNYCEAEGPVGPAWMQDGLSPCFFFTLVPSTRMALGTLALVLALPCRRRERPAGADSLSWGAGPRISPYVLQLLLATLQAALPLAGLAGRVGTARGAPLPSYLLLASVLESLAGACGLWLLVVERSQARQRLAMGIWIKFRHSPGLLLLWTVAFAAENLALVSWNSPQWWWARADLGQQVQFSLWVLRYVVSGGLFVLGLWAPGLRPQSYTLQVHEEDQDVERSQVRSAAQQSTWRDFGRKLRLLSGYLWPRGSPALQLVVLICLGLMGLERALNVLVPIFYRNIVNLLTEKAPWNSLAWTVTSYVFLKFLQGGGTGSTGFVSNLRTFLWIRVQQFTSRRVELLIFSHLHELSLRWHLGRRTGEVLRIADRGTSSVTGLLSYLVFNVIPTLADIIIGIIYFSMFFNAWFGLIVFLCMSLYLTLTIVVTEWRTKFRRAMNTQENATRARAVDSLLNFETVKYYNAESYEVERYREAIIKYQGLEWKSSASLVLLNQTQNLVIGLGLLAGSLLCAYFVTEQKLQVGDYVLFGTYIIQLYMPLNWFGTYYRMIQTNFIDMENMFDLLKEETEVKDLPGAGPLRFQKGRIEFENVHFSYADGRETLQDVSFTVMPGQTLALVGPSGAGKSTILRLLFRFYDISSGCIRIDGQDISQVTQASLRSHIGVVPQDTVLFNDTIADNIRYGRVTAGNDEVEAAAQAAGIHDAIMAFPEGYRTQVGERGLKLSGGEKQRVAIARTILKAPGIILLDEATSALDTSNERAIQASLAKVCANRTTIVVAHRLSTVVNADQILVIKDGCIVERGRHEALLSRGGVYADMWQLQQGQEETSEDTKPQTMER
The nature of assay [16]: promoters of myeloid differentiation in arrested cells, primary screen, cell-based, GFP/MAC1 double positive, flow cytometry, validation set (AID 588685;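 active means differentiation response of at least 50%, scaled between solvent and reference control, from cells with both markers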;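 further: compound exposure lasts four days before antibody staining and flow analysis; 0% = DMSO wells and 100% = 5 µM fulvestrant positive control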). The following applies: ER-HoxA9 marrow cells, stronger effect = higher value, normalized: vehicle 0, fulvestrant 100.

This note sets out measurements from PubChem BioAssay.

Records with an inconclusive call do not appear. Active and inactive are the calls of the source.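 How the source made its calls, unless noted: active means GFP signal, as percent of the solvent control, above the screen mean plus 3 SD, about 149; inconclusive means no reading because the compound's own fluorescence upset strain identification; inactive means the rest.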

Beta-adrenergic receptor kinase 1 (Homo sapiens), sequence (P25098 whole entry, looked up): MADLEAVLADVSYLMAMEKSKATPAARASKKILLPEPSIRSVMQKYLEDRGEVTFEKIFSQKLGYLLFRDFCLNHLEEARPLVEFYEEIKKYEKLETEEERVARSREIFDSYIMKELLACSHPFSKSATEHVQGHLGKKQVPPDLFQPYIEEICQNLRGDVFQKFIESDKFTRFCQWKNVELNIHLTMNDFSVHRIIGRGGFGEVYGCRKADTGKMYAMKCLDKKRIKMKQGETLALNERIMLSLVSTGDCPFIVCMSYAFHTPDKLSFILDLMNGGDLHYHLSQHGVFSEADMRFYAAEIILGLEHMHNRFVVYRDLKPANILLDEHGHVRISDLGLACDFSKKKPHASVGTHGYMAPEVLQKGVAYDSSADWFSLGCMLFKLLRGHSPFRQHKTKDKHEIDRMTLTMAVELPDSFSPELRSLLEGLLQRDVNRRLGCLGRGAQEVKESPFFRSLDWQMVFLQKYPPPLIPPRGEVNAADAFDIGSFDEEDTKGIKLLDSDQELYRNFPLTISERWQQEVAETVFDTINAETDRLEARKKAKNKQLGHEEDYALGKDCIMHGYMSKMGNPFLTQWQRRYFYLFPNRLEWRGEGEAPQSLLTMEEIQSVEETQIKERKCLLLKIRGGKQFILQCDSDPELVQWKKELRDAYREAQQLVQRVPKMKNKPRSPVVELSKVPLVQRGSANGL

As to `CC(=O)[C@@]1(O)CC[C@H]2[C@@H]3C[C@H](C)C4=CC(=O)C=C[C@]4(C)[C@@]3(F)[C@@H](O)C[C@@]21C`, in assay [1], the percent of DMSO control GFP is 102% (inactive). In addition, the figures for the GFP response vs DMSO in assay [2] and in [4] were 134% (inactive) and 93% (inactive), respectively. Besides, in assay [3], the percent response of DMSO control was 110% (inactive). Moreover, in assay [5], the GFP response, % of DMSO is 95.2% (inactive). Further, the double positive events in assay [6] amounted to 63.3%. In addition, the vesicle binding response in [6] is 157% (inactive). Besides, the inhibition was 2.58% (inactive) in assay [7], 32.1% (inactive) in assay [11] and 9% (inactive) in assay [15]. For the same compound, the superoxide response (% of plate) in [8] was 99.4% (inactive). Moreover, in assay [9], the aptamer binding inhibition was 5% (inactive). For the same compound, the values for the response in assay [10] and in [12] were -0.53% (inactive) and -3.11% (inactive), respectively. Also, the binding (% of control) in assay [13] is 101% (inactive). Also, the efflux inhibition (fraction of control) in [14] is -0.35 (inactive). In addition, the differentiation response in assay [16] was 9.83% (inactive).

Regarding `COc1cccc(CN2C(=O)N(C(C)C)C(N(O)C(=O)NC(C)C)C2(C)C)c1OC` (stereo not given), in [1], the percent of DMSO control GFP was 98.2% (inactive). Besides, the GFP response vs DMSO in assay [2] is 103% (inactive); in assay [4], 97.3% (inactive). The percent response of DMSO control in assay [3] is 115% (inactive). Besides, the GFP response, % of DMSO in assay [5] is 101% (inactive). The double positive events in assay [6] came out at 67.3%. The vesicle binding response in [6] is 216% (inactive). In addition, the inhibition was -11.9% (inactive) in [7], -6.77% (inactive) in assay [11] and 26% (inactive) in assay [15]. In assay [8], the superoxide response (% of plate) was 84.9% (inactive). Also, the aptamer binding inhibition in assay [9] is -1% (inactive). Moreover, the response in assay [10] is -7.26% (inactive); in assay [12] it was -0.84% (inactive). For the same compound, in assay [13], the binding (% of control) is 97.4% (inactive). The efflux inhibition (fraction of control) in assay [14] is -0.04 (inactive). For the same compound, the differentiation response in assay [16] is 7.09% (inactive).

With `CC(C)[C@H](NC(=O)[C@@H]1CSCN1C(=O)OC(C)(C)C)C(=O)NCC1CCC(C(=O)O)CC1` (stereo not given in full), the percent of DMSO control GFP in [1] is 99.7% (inactive). In addition, the figures for the GFP response vs DMSO in [2] and in assay [4] were 97.4% (inactive) and 84.6% (inactive), respectively. Besides, the percent response of DMSO control in [3] is 104% (inactive). The GFP response, % of DMSO in assay [5] is 96.3% (inactive). Also, in assay [6], the double positive events was 64.5%. Moreover, the vesicle binding response in assay [6] was 283% (inactive). The inhibition in assay [7] is -4.52% (inactive); in assay [11], -2.51% (inactive); in assay [15], 109% (active). Besides, in assay [8], the superoxide response (% of plate) is 82.1% (inactive). The aptamer binding inhibition in assay [9] was 4% (inactive). The response is -5.23% (inactive) in [10] and 3.84% (inactive) in assay [12]. Besides, the binding (% of control) in assay [13] is 98.9% (inactive). Besides, the efflux inhibition (fraction of control) in assay [14] was 0.01 (inactive). In addition, in assay [16], the differentiation response is 0.8% (inactive).

In the case of `OCC(O)CN1CCN(c2ccccc2)CC1` (stereo not given), the percent of DMSO control GFP in assay [1] is 99.3% (inactive). In addition, the GFP response vs DMSO in assay [2] and in [4] was 103% (inactive) throughout. Further, the percent response of DMSO control in [3] is 90.5% (inactive). The GFP response, % of DMSO in [5] was 102% (inactive). The double positive events in [6] is 59.4%. Further, the vesicle binding response in [6] was 145% (inactive). The inhibition is 9.1% (inactive) in [7], -3.7% (inactive) in assay [11] and 9% (inactive) in [15]. Moreover, the superoxide response (% of plate) in [8] was 99.2% (inactive). For the same compound, the aptamer binding inhibition in assay [9] is 7% (inactive). Also, the results for the response in assay [10] and in assay [12] were -29.2% (inactive) and -24.2% (inactive), respectively. Besides, the binding (% of control) in assay [13] is 96.2% (inactive). Also, the efflux inhibition (fraction of control) in assay [14] is -0.04 (inactive). For the same compound, the differentiation response in [16] is 11.8% (inactive).

As to `CN(C)CCCN1c2ccccc2Sc2ccc(C(F)(F)F)cc21`, the percent of DMSO control GFP in assay [1] is 99% (inactive). The GFP response vs DMSO is 106% (inactive) in assay [2] and 115% (inactive) in assay [4]. Further, the percent response of DMSO control in assay [3] is 99% (inactive). Further, in [5], the GFP response, % of DMSO is 113% (inactive). Also, the double positive events in [6] came out at 60.5%. Also, the vesicle binding response in [6] is 196% (inactive). The inhibition in assay [7] was 53.4% (active); in assay [11], 29.2% (inactive); in assay [15] it was 6% (inactive). The superoxide response (% of plate) in assay [8] is 88.6% (inactive). Besides, the aptamer binding inhibition in assay [9] was -7% (inactive). In addition, the values for the response in assay [10] and in [12] were 26.6% (inactive) and -0.19% (inactive), respectively. Moreover, the binding (% of control) in [13] was 101% (inactive). In addition, in assay [14], the efflux inhibition (fraction of control) was 0.25 (inactive). In addition, the differentiation response in [16] is -18.8% (inactive).
